# In PubChem BioAssay (NCI):
# This is part of a sample that, as a whole, favours compounds with a hit. Of some 83,000 tested, about 20% had one in any assay.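 Cells were grown in 96-well plates and exposed to the test compound at a single concentration for 48 hours; results are reported as percent growth, with values below 10 considered active.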 Values without a mark were called inactive. Activity calls are given as the source filed them.
# System: HL-60(TB) leukemia
# Experiment: NCI-60 one-dose screen, 48 h (100 = growth as untreated, 0 = no growth, -100 = all killed)
# Conditions: 10 µM unless noted
row,Structure (SMILES),growth
1,Clc1ccc(N2N=C(c3cccc(Nc4ccncc4)c3)CC2c2ccc(Br)cc2)cc1 (stereo not given),0.656% (active)
2,COc1ccc(-c2nn(-c3cccc(Cl)c3)cc2-c2cc(-c3ccccc3)[nH]c(=O)c2C#N)cc1,111%
3,O=C1CCC(C(=O)N/N=C/c2ccc([N+](=O)[O-])cc2)N1 (stereo not given),96.7%
4,Cc1ccc(Nc2ncnc3c2sc2ncccc23)cc1,71.2%
5,OCCN1CCCCCCC1,102%
6,O=C(Nc1ccccc1F)Nc1ccccc1Cl,52%
7,Cn1/c(=N/NC(N)=S)ccc2ccccc21,106%
8,NCCOc1ccccc1/C=C1\c2ccccc2-c2ccc([N+](=O)[O-])cc21,-59.3% (active)
9,COc1cc(-c2nn(-c3ccc(C(=O)O)cc3)cc2C(=O)O)ccc1O,46.1%
10,COc1ccc(C(O)c2cc3c(N)c(C(=O)Nc4cccc(Br)c4C)sc3nc2C)cc1 (stereo not given),-41% (active)
11,Nc1ccc(-c2ccncc2)cc1NC(=O)N1CCCC1,120%
12,COc1cc2cn3c4ccc(O)cc4nc(N)c3c2cc1OC,24.5%
13,Cn1cc(-c2nonc2-c2c[nH]c3ccc(F)cc23)c2cc(Br)ccc21,56.5%
14,CCOC(=O)c1cc2c(n(C)c1=O)-c1cnn(-c3ccc(OC)cc3)c1CC2,113%
15,CCc1c(Nc2ccccc2C)nc(N)[nH]c1=O,88.9%
16,N#CCCN1C/C(=C/c2ccc(Br)cc2)C(=O)/C(=C/c2ccc(Br)cc2)C1,1.68% (active)
17,CN(C)CCN(Cc1ccccc1)c1ccccc1,86.6%
18,COc1ccc2nc(C)cc(Nc3ccccc3O)c2c1,5.11% (active)
19,C#CCNC(=O)c1cccc2c1cc(C)n2-c1nc2c(c(NCc3ccccc3)n1)CCCC2,0.47% (active)
20,CN1CCN(c2ccc(Nc3c4ccccc4nc4ccccc34)cc2)CC1,119%

row,Structure (SMILES),growth
1,COC(=O)C1=C(C)NC(C)=C(C(=O)OC)C(N2C(=O)CCC2=O)C1 (stereo not given),90.8%
2,COc1ccccc1CNc1c2ccccc2nc2ccccc12,44.8%
3,COC(=O)c1nc(=S)[nH]c(C(=O)OC)c1C(=O)c1ccccn1,97.9%
4,COc1ccc(N=C2CSc3nnc(-c4cc(F)c(Cl)cc4Cl)n3N2)cc1,-48% (active)
5,COc1ccc2c(c1)/C(=C\c1c[nH]c3ccc(OC)cc13)C(=O)N2,20.8%
6,CNC(=O)OC1C(O[C@H]2C[C@H]3[C@@H]4CC=C5C[C@@H](O)CC[C@]5(C)[C@H]4CC[C@]3(C)[C@H]2[C@H](C)C(=O)CCC(C)C)OCC(O)C1OC1OCC(O)C(O)C1OC(=O)c1ccc(OC)cc1 (stereo not given in full),-12.1% (active)
7,COc1cc(NC(C)CCCNC(=O)CCC(=O)NCCCNCCCCCCCCCCNCCCNC(=O)CCC(=O)NCCCC(C)Nc2cc(OC)cc3cccnc23)c2ncccc2c1 (stereo not given),58.2% [8 µM]
8,Cc1cccc(NC(=O)Nc2ccc(-n3cnc4cc(-c5ccc(O)cc5)ccc43)cc2)c1,8.69% (active)
9,CCOC(=O)CCCS(C)(=O)=O,117%
10,O=C1C(Cl)=C(NCCCCCCNC2=C(Cl)C(=O)c3ccccc3C2=O)C(=O)c2ccccc21,55.7%
11,C=CCSSc1ncnc2c1ncn2C1OC(CO)C(O)C1O (stereo not given),21.5%
12,C=CN(C)S(C)(=O)=O,5.83% (active)
13,COc1ccc(/C=C/C(=O)c2cccc(B(O)O)c2)cc1O,4.3% (active)
14,COc1cc(/C=C2\COc3ccc(-c4ccccc4)cc3C2=O)cc(OC)c1,42.9%
15,CC1(C)CC[C@]2(C(=O)O)CC[C@]3(C)[C@H](CC[C@@H]4[C@@]5(C)CCC(=O)C(C)(C)[C@@H]5CC[C@]43C)[C@H]2[C@H]1OC(=O)C(F)(F)F,-23.4% [100 µM] (active)
16,CC(=O)Oc1ccc(N2C(=O)C(Cl)=C(Nc3cccc(C(F)(F)F)c3)C2=O)cc1,96.5%
17,COc1ccc(/C=C2/C(=O)N=C3N2NC(c2ccccc2)=CN3c2ccccc2)cc1,101%
18,N#CC1=C(N)Oc2c(sc3c(Br)cccc23)C1c1ccc([N+](=O)[O-])cc1 (stereo not given),-13.7% (active)
19,COc1ccc(C(=O)N/N=C/c2ccc(O)cc2O)cc1Nc1ccnc(C(F)(F)F)c1,14.4%
20,O=C(c1c[nH]c2ccccc12)C(Sc1nc2ccccc2c(=O)[nH]1)c1ccccc1 (stereo not given),93.1%
